High-throughput results from PubChem.
A selection: hits, their analogues and other compounds. The true share with any hit is near 28%.
CYP2C9 inhib = inhibitors of human CYP2C9; CYP2C9 Supersomes, luciferin-H conversion, luminescence; 20% of 96,000 active; inhibition, % at 5 µM;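 active = blocking of liver enzyme CYP2C9 beyond about 50% at 5 µM, limit read from the data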
CYP2C9 act = CYP2C9 (human) activation; 1.4% of 96,000 active; activation factor at 5 µM; P11712; recombinant CYP2C9, luciferin-H conversion, luminescence; active compounds read high; factor 1 = untreated enzyme, 0 = blocked;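 active = activation factor of 2 or more for CYP2C9 at a 5 µM dose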;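 also: 0 = sulfaphenazole-blocked wells and 1 = vehicle-only wells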
CYP2C19 inhib = inhibitors of human CYP2C19. CYP2C19 Supersomes, luciferin-H EGE luminescence, 30 min. inhibition, % at 5 µM. 21% of 96,000 active. P33261. AID 778;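 active = CYP2C19 inhibition above a set limit at 5 µM in the primary screen, cut at about 50% in these data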;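 also: plate controls were negative control wells for no effect and 2.5 mM tranylcypromine positive control for full effect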
Target sequence (P33261 whole entry, looked up): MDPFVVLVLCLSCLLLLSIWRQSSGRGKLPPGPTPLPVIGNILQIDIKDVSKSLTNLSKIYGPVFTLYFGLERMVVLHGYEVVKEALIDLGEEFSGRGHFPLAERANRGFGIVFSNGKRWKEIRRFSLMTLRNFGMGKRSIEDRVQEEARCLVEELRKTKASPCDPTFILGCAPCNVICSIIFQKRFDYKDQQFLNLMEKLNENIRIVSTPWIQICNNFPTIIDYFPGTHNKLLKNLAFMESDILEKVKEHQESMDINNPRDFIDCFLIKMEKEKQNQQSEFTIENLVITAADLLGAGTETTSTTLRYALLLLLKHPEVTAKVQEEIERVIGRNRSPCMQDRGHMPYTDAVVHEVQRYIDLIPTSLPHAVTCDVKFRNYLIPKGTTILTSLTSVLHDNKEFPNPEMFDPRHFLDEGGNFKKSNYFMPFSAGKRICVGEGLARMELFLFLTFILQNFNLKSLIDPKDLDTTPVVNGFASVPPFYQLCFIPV
CD11b adhes enh = enhancers of human CD11b/CD18 binding to fibrinogen | P05107+P11215 | K562 CD11b/CD18 adhesion to fibrinogen, ATPlite luminescence | activation, % at 10 µM | 0.07% of 93,000 active | AID 1499;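 active = 10 µM primary screen giving 50% or more activity, confirmed by 40% or more on retest at that dose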
CD11b adhes inh = CD11b/CD18-fibrinogen binding inhibition. P05107+P11215. K562 CD11b/CD18 adhesion to fibrinogen, ATPlite luminescence; Mn2+ added to activate the integrin. inhibition, % at 10 µM. 0.54% of 93,000 active;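 active = primary inhibition of 50% or more at 10 µM, then 40% or more on retest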
CYP2C19 act = increases human CYP2C19 enzyme activity. recombinant CYP2C19, luciferin-H EGE luminescence; active compounds read high; 0 = fully inhibited enzyme, 1 = untreated enzyme. activation factor at 5 µM. 96,000 tested, under 10 active;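 active = activation factor of at least 2 at 5 µM in the primary screen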;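 also: 0 = wells with 2.5 mM tranylcypromine and 1 = vehicle-only wells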
* hit, by the source's call; x = no result shown.

SMILES | CYP2C9 inhib | CYP2C9 act | CYP2C19 inhib | CD11b adhes enh | CD11b adhes inh | CYP2C19 act
CCOC(=O)Cc1csc(NC(=O)c2ccco2)n1 | 36 | 0.6 | 46 | 6 | -22 | 0.5
CCOC(=O)CN1C(=O)NC(C)(c2ccc(OC(F)F)cc2)C1=O (stereo not drawn) | 35 | 0.6 | 64* | 3 | -8 | 0.4
Cc1ccc2c(c1C)NC(C(=O)O)C1CC=CC21 (stereo not drawn) | -12 | 1.1 | -12 | 124 | -27 | 1.1
CCn1cc(C(=O)N2CCN(c3cccc(Cl)c3)CC2)c2cc(OC)c(OC)cc2c1=O | 80* | 0.2 | 76* | 5 | 7 | 0.2
COc1ccccc1NC(=O)c1ccc(N)cc1 | -313 | 4.1* | 15 | -2 | 2 | 0.8
O=C(Nc1ccccc1C(=O)OCC(=O)c1c[nH]c2ccccc12)c1ccco1 | x | x | x | 74 | 1 | x
O=C(COc1ccc(Cl)cc1)N1CCCCC1 | -2 | 1 | 35 | -4 | -2 | 0.7
CC(C)C(NC(=O)c1ccccc1NC(=O)c1ccco1)C(=O)O (stereo not drawn) | -2 | 1 | 8 | 2 | -50 | 0.9
COC(=O)C1C(=O)C2=C(CC1C)NC(C)=C(C(=O)OC(C)C)C2c1ccc(C)o1 (stereo not drawn) | 59* | 0.4 | 21 | -1 | -6 | 0.8
C1CCC(OCCN2CCN(CCOC3CCCCC3)CC2)CC1 | -26 | 1.3 | -21 | -3 | -15 | 1.2
COc1ccc(NC(=O)CSc2nc(-c3ccncc3)nn2CC(=O)N2CCCC2)cc1 | 83* | 0.2 | 92* | 1 | 4 | 0.1
Nc1n[nH]c(S(=O)(=O)CCCc2ccccc2)n1 | 34 | 0.7 | 70* | 4 | -7 | 0.3
C=CCNC(=S)N/N=C/c1ccc(-c2cc(Cl)ccc2Cl)o1 | -69 | 1.7 | 9 | x | x | 0.9
Cc1cc(N2CCOCC2)nc(-c2ccc([N+](=O)[O-])cc2)n1 | 12 | 0.9 | 22 | x | x | 0.8
COc1nccc(Nc2ccccc2)c1C#N | 3 | 1 | 39 | 1 | -2 | 0.6
CC(C)(C)S(=O)c1cccs1 (stereo not drawn) | 3 | 1 | 4 | -1 | -2 | 1
O=C(N=C1SCC(=O)N1c1ccccc1)c1ccco1 | 16 | 0.8 | 51* | -3 | -4 | 0.5
O=C(CN1CCC(O)(c2ccc3c(c2)OCO3)CC1)N1CCOCC1 | -72 | 1.7 | -4 | -1 | -4 | 1
Cc1ccc2[nH]c(=O)c(CN(Cc3cccs3)C(=S)NCc3ccco3)cc2c1 | x | x | x | 2 | 17 | x
O=C(Nc1cccnc1)Nc1ccc(F)c(Cl)c1 | 76* | 0.2 | 85* | 2 | -8 | 0.2
COc1ccc2nc(NCCCNC(=O)c3cc(OC)c(OC)c(OC)c3)c(C#N)cc2c1 | 24 | 0.8 | 26 | 4 | -5 | 0.7
O=C(Nc1cccnc1)c1ccc(Cl)c(S(=O)(=O)N2CCCCCC2)c1 | 85* | 0.1 | 88* | -2 | 12 | 0.1
Nc1c2c(=O)oc(-c3ccccc3)cc2nn1-c1ccccc1 | 39 | 0.6 | 14 | x | x | 0.9
CNCc1ccccc1Sc1ccc(OC)c(OC)c1 | 20 | 0.8 | 58* | 0 | 0 | 0.4
CC(C)(C)C(=O)N1CCCC1C(=O)O (stereo not drawn) | -18 | 1.2 | -8 | -1 | -3 | 1.1
SMILES | CYP2C9 inhib | CYP2C9 act | CYP2C19 inhib | CD11b adhes enh | CD11b adhes inh | CYP2C19 act
CC1CCC2(CC1)NC(=S)N(c1ccccc1)N2 (stereo not drawn) | 9 | 0.9 | 54* | -4 | -14 | 0.5
COc1ccc(N2CCN(C(c3cccc(OC)c3OC)c3nnnn3C3CCCC3)CC2)cc1 (stereo not drawn) | 73* | 0.3 | 80* | 8 | -46 | 0.2
N#CCCC12CCCCC1=Nc1ccccc12 (stereo not drawn) | 8 | 0.9 | 5 | -2 | -3 | 0.9
O=C(CC(c1ccccc1)c1cc(Br)ccc1O)NCCN1CCOCC1 (stereo not drawn) | 56* | 0.4 | 85* | 6 | 25 | 0.2
CCOc1cc2[nH]c(=O)n(CCC(=O)N3CCN(c4ccccc4OC)CC3)c(=O)c2cc1OCC | 67* | 0.3 | 20 | 0 | -12 | 0.8
Cc1cc(C)c(-c2cc(NC(=O)CSc3n[nH]c(N)n3)n(-c3ccccc3)n2)cc1C | 90* | 0.1 | 94* | -2 | -2 | 0.1
Cc1ccc(Cl)cc1N1CCN(Cc2nc3ccsc3c(=O)[nH]2)CC1 | 22 | 0.8 | 70* | 0 | 4 | 0.3
O=C1C2C3C=CC(CO)(O3)C2C(=O)N1c1ccccc1-c1ccccc1 (stereo not drawn) | 11 | 0.9 | 19 | 1 | -5 | 0.8
COc1ccc(NC(=O)c2ccccc2NC(=O)C2CCCO2)cc1 (stereo not drawn) | 80* | 0.2 | 50* | 1 | 6 | 0.5
CC(C)Oc1cccc(-c2cc(C(=O)N3CCN(S(C)(=O)=O)CC3)c3ccccc3n2)c1 | 12 | 0.9 | -5 | -2 | 6 | 1.1
CCCNS(=O)(=O)c1ccc(NC(=O)c2ccccn2)cc1 | 85* | 0.1 | 57* | 3 | 2 | 0.4
Cc1cc(C)c2nc(Cl)c(CN(Cc3ccco3)C(=O)Nc3ccccc3C)cc2c1 | 75* | 0.2 | 14 | -10 | 35 | 0.9
COCC(C)n1c(C)cc(C(=O)COc2ccc(S(=O)(=O)N3CCOCC3)cc2Cl)c1C (stereo not drawn) | 58* | 0.4 | 51* | 0 | 24 | 0.5
CCN(CC)S(=O)(=O)c1ccc(C(=O)NCc2cccs2)cc1 | 53* | 0.5 | -8 | 0 | 6 | 1.1
O=C(Cn1nc(Cc2ccncc2)c2ccccc2c1=O)N1CCN(C(=O)c2ccco2)CC1 | 64* | 0.4 | 34 | -1 | 5 | 0.7
CCN(CC)C(=O)c1ccc(C(=O)c2c(C)cc(C)cc2C)cc1 | 40 | 0.6 | 43 | 0 | 6 | 0.6
CCCOc1ccc(-c2nnn(CC(=O)c3c[nH]c4ccccc34)n2)cc1 | 27 | 0.7 | -9 | 14 | 3 | 1.1
COc1ccc(N2CCN(C(=O)c3ccc(OCC4CCCO4)cc3)CC2)cc1 (stereo not drawn) | 6 | 0.9 | -22 | 2 | 34 | 1.2
CCCn1c(NC(=O)C2COc3ccccc3O2)nc2ccccc21 (stereo not drawn) | -5 | 1 | 7 | 6 | -28 | 0.9
COc1cccc(N2C(=O)C3C(C2=O)C2C=CC3C23CC3)c1 (stereo not drawn) | 0 | 1 | 33 | -1 | 23 | 0.7
O=c1[nH]c(CN2CCN(C/C=C/c3ccccc3)CC2)nc2ccccc12 | 18 | 0.8 | 27 | 4 | -28 | 0.7
CCOC(=O)c1c(C)[nH]c(C(=O)Cn2c(=O)oc3ccccc32)c1C | 9 | 0.9 | -3 | x | x | 1
O=C(NCCCn1ccnc1)c1cccc(S(=O)(=O)Nc2ccccc2F)c1 | 100* | 0 | 61* | -3 | 8 | 0.4
CCc1ccc(Nc2nnc(SCc3cc(=O)n4ccsc4n3)s2)cc1 | 36 | 0.6 | 33 | -4 | -8 | 0.7
